Inconclusive results are not listed. The source made the active and inactive calls. Unless noted, calls come from the whole dose curve.
Tests used:
[1] = Nuclear factor erythroid 2-related factor 2/antioxidant responsive element (Nrf2/ARE) small molecule agonists: qHTS cell viability counter screen in human keratinocytes (AID 1919968; active = well fitted curve in the direction sought with a large enough effect in the repeat runs; an effect the other way counts as inactive or inconclusive; note: nearly all actives have a fitted effect of over 55% in size)
Summary of the method: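 KeratinoSens HaCaT cells, 1,500/well, preincubated 5 h, then exposed to compounds in DMSO for 23 h at 37 C/5% CO2. Viability read as CellTiter-Fluor fluorescence after 1 h, in the same wells as the ARE-luciferase read.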

[2] = Nuclear factor erythroid 2-related factor 2/antioxidant responsive element (Nrf2/ARE) small molecule agonists: luciferase reporter gene qHTS assay in human keratinocytes (AID 1919969); note: nearly all actives have a fitted effect of over 35% in size
[3] = target: Gonadotropin-releasing hormone receptor (Homo sapiens) (UniProt P30968); experiment: Human gonadotropin-releasing hormone receptor (GnRHR) small molecule agonists, calcium flux assay in GnRHR-HEK293 cells (AID 1920063); note: nearly all actives have a fitted effect of over 35% in size
Summary of the method: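 HEK293 cells stably expressing human GnRHR were dye-loaded for 1 h at 37 C. Compound was added in agonist mode and fluorescence (Ex/Em 480/540) recorded kinetically for 3 min. Fifteen concentrations, triplicates.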

[4] = target: KiSS-1 receptor (Homo sapiens) (UniProt Q969F8); experiment: Human kisspeptin (KISS1R) small molecule agonists, calcium flux assay in KISS1R-HEK293 cells (AID 1920064; active = well fitted curve in the direction sought with a large enough effect in the repeat runs; an effect the other way counts as inactive or inconclusive)
Summary of the method: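 HEK293 cells stably expressing human KISS1R were loaded with calcium dye for 1 h at 37 C, then given compound; fluorescence (Ex/Em 480/540) was read kinetically for 3 min. Fifteen concentrations, triplicate.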

[5] = G protein-coupled receptor (GPCR) small molecule agonists, calcium flux assay: HEK293 wild type cell line counter screen (AID 1920065)
Summary of the method: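 Wild-type HEK293 cells plated 18 h, loaded with calcium dye 1 h at 37 C, then compounds added in agonist mode (ATP as positive control). Kinetic fluorescence Ex/Em 480/540 recorded 3 min at 1 sec intervals; 15 concentrations, triplicate.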

[6] = p53 small molecule agonists, cell-based qHTS assay with human liver microsomes (AID 1963577)
Summary of the method: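 Compounds act here after metabolic activation: human liver microsomes and NADPH, both at 0.5 mg/mL final, were co-added to p53RE-bla cells. Incubation ran 16 h at 37 C, followed by LiveBLAzer detection.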

[7] = p53 small molecule agonists, cell-based qHTS assay with rat liver microsomes (AID 1963578)
Summary of the method: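 Read-out is beta-lactamase reporter fluorescence (LiveBLAzer, 2 h, room temperature, dark) in p53RE-bla cells treated 16 h at 37 C with compound, rat liver microsomes and NADPH, both 0.5 mg/mL final.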

[8] = p53 small molecule agonists, cell-based qHTS assay with human liver microsomes: qHTS cell viability counter screen (AID 1963579); note: nearly all actives have a fitted effect of over 45% in size
Summary of the method: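 Cells carrying the p53 response-element beta-lactamase reporter are treated for 16 h at 37 C with test compounds in the presence of human liver microsomes and NADPH (both 0.5 mg/mL final); ATP-based CellTiter-Glo luminescence then reports viability.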

[9] = p53 small molecule agonists, cell-based qHTS assay with rat liver microsomes: qHTS cell viability counter screen (AID 1963580); note: nearly all actives have a fitted effect of over 45% in size
Summary of the method: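 Intracellular ATP, by CellTiter-Glo luminescence, defines viability. HCT-116 p53RE-bla cells, 4,000 per well, were compound-treated in the presence of rat liver microsomes and NADPH for 16 h at 37 C.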

[10] = p53 small molecule agonists, cell-based qHTS assay: qHTS cell viability counter screen (AID 1963581); note: nearly all actives have a fitted effect of over 45% in size
Summary of the method: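 p53RE-bla HCT-116 cells, compounds added 5 h after plating and incubated 16 h at 37 C. Cytotoxicity measured in the same wells as intracellular ATP by CellTiter-Glo luminescence after 30 min at room temperature.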

[11] = p53 small molecule agonists, cell-based qHTS assay (AID 1963582; active = well fitted activation curve with a large enough effect in the signal ratio in the repeat runs, not every such curve was filed as active; the % refers to the signal ratio)
Summary of the method: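 p53RE-bla reporter cells, compounds added in DMSO after 5 h plating, incubated 16 h at 37 C. Beta-lactamase read via 2 h room-temperature LiveBLAzer B/G FRET substrate, fluorescence intensity.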

[12] = target: 5-hydroxytryptamine receptor 2A (Homo sapiens) (UniProt P28223); experiment: 5-hydroxytryptamine receptor 2A (HTR2A) small molecule antagonists, cell-based qHTS assay (AID 1963586); note: nearly all actives have a fitted effect of over 45% in size
Summary of the method: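 Antagonist-mode intracellular calcium assay: DOI (4 nM) added after 5 min compound pre-incubation at room temperature to dye-loaded HTR2A-CHO cells. Fluorescence followed for 3 min, sampled every second.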

[13] = target: 5-hydroxytryptamine receptor 2A (Homo sapiens) (UniProt P28223); experiment: 5-hydroxytryptamine receptor 2A (HTR2A) small molecule agonists, cell-based qHTS assay (AID 1963587); note: nearly all actives have a fitted effect of over 30% in size
Summary of the method: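 Kinetic calcium-flux fluorescence (2 min, 1 sec intervals) after compound addition in agonist mode. HTR2A-CHO cells were cultured 18 h, then dye-loaded 1 h at 37 C.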

[14] = target: Muscarinic acetylcholine receptor M1 (Homo sapiens) (UniProt P11229); experiment: Cholinergic receptor muscarinic 1 (CHRM1) small molecule antagonists, cell-based qHTS assay (AID 1963588); note: nearly all actives have a fitted effect of over 40% in size
Summary of the method: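 CHRM1-CHO calcium-flux assay, antagonist mode. Cells were seeded 18 h, dye-loaded 1 h at 37 C and given compound for 5 min at RT, then acetylcholine was added at 50nM. FDSS fluorescence was read 3 min; 15 concentrations, three runs.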

[15] = target: Muscarinic acetylcholine receptor M1 (Homo sapiens) (UniProt P11229); experiment: Cholinergic receptor muscarinic 1 (CHRM1) small molecule agonists, cell-based qHTS assay (AID 1963589); note: nearly all actives have a fitted effect of over 35% in size
Summary of the method: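 CHO cells stably expressing human CHRM1 were loaded with calcium dye for 1 h at 37 C, then compound was added in agonist mode. Intracellular calcium fluorescence was followed kinetically at 1 s intervals. Fifteen concentrations were tested in three independent runs.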

[16] = cAMP Responsive Elements (CRE) small molecule agonists, cell-based qHTS assay (AID 1963590)
Summary of the method: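 CRE-bla HEK 293T cells, 2,000/well in DMEM with 10% dialyzed FBS and 25 mM HEPES, pre-incubated 18 h at 37 C, then exposed to compound 3 h at 37 C. Beta-lactamase reporter read with LiveBLAzer B/G FRET substrate after 2 h at room temperature.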

[17] = cAMP Responsive Elements (CRE) small molecule antagonists, cell-based qHTS assay (AID 1963591; active = well fitted inhibition curve with a large enough effect in the signal ratio in the repeat runs, not every such curve was filed as active; the % refers to the signal ratio)
Summary of the method: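 CRE-bla HEK293T cells plated 18 h, then given compound plus NKH477 at 0.25 uM final for 3 h at 37C. Beta-lactamase reporter read with LiveBLAzer B/G FRET substrate after 2 h at room temperature.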

[18] = target: D(2) dopamine receptor (Homo sapiens) (UniProt P14416); experiment: Dopamine D2 receptor (DRD2) small molecule agonists, cell-based qHTS assay (AID 1963594); note: nearly all actives have a fitted effect of over 35% in size
Summary of the method: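 cAMP accumulation in DRD2-HEK293 cells measured by HTRF after 1 h detection; compounds added 10 min before NKH477 (200nM […]) forskolin-analogue stimulation, 30 min at room temperature, with Ro20-1724 present at 0.1 mM final.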

[19] = target: D(2) dopamine receptor (Homo sapiens) (UniProt P14416); experiment: Dopamine D2 receptor (DRD2) small molecule antagonists, cell-based qHTS assay (AID 1963595; active = well fitted inhibition curve with a large enough effect in the signal ratio in the repeat runs, with a control signal flat; the % refers to the signal ratio)
Summary of the method: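 HEK293 cells stably expressing DRD2 were preincubated with 0.1 mM Ro20-1724, then with compound for 10 min at room temperature. Cells were stimulated with 200 nM NKH477 plus 12 nM quinpirole for 30 min, and cAMP was read by HTRF.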

[20] = target: Beta-2 adrenergic receptor (Homo sapiens) (UniProt P07550); experiment: Adrenergic beta2 receptor (ADRB2) small molecule antagonists, cell-based qHTS assay (AID 1963592); note: series mostly up to about 92 µM; nearly all actives have a fitted effect of over 50% in size
Summary of the method: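 Cells (CHO, stable ADRB2 overexpression) incubated 18-20hr at 37C; compounds added from DMSO; agonist mix (1nM isoproterenol, 100uM IBMX, 25uM Ro-20-1724) added; 0.5hr RT; d2-cAMP and anti-cAMP-cryptate added; 1hr RT; 665/615 nm read.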

Measured: Potency

Chain of Beta-2 adrenergic receptor (Homo sapiens) (P07550 whole entry, looked up): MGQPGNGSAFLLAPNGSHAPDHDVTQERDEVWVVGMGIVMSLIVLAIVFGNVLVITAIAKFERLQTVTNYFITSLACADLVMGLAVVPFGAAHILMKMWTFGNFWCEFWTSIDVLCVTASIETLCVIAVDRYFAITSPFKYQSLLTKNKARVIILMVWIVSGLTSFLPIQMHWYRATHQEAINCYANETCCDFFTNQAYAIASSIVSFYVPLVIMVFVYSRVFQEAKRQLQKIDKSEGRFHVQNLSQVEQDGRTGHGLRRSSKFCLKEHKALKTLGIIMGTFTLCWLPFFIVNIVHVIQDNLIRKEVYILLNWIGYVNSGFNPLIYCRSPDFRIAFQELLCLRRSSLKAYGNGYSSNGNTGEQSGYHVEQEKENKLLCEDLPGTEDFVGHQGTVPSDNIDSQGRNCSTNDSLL
Chain of Gonadotropin-releasing hormone receptor (Homo sapiens) (P30968 whole entry, looked up): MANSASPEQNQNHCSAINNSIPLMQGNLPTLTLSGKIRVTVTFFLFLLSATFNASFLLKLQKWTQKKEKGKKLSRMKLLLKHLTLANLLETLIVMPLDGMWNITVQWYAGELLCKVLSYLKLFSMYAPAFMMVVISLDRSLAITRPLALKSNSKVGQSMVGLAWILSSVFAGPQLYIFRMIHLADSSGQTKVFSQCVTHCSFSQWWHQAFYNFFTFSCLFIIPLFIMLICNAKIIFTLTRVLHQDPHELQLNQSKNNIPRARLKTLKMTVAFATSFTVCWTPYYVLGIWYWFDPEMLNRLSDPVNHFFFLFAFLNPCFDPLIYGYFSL
Chain of KiSS-1 receptor (Homo sapiens) (Q969F8 whole entry, looked up): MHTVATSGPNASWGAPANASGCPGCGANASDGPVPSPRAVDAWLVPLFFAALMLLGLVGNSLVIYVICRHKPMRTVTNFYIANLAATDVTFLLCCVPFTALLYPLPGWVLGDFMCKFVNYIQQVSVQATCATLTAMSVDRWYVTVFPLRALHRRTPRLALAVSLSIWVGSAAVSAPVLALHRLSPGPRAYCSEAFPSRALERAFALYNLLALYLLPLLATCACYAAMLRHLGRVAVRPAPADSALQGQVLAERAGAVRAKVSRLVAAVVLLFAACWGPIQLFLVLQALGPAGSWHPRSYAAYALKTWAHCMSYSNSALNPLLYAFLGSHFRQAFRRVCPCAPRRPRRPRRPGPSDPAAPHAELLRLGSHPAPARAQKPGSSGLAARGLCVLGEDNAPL
Chain of 5-hydroxytryptamine receptor 2A (Homo sapiens) (P28223 whole entry, looked up): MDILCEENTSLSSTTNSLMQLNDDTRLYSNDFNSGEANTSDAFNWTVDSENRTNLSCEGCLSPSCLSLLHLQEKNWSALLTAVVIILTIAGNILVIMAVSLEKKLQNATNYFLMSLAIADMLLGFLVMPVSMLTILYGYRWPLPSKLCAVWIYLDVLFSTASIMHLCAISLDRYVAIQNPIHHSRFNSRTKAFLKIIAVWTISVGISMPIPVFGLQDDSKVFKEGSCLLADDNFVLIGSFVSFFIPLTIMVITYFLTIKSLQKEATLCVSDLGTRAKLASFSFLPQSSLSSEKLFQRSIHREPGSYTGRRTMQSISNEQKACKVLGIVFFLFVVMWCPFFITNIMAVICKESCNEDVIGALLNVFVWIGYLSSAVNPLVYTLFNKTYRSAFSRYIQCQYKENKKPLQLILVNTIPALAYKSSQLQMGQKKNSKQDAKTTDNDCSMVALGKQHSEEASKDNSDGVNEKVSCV
Chain of D(2) dopamine receptor (Homo sapiens) (P14416 whole entry, looked up): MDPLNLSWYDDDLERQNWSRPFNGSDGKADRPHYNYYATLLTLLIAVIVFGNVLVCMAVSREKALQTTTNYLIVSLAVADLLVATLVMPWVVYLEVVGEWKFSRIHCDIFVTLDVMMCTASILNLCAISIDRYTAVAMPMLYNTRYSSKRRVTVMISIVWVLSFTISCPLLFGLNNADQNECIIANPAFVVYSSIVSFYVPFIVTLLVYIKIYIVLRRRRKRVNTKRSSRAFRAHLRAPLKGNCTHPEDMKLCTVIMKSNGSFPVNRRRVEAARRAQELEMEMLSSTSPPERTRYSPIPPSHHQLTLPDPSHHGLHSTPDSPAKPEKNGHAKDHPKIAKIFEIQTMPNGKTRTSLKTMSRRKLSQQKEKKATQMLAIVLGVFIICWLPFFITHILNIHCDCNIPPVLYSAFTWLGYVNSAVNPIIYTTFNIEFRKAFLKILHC
Chain of Muscarinic acetylcholine receptor M1 (Homo sapiens) (P11229 whole entry, looked up): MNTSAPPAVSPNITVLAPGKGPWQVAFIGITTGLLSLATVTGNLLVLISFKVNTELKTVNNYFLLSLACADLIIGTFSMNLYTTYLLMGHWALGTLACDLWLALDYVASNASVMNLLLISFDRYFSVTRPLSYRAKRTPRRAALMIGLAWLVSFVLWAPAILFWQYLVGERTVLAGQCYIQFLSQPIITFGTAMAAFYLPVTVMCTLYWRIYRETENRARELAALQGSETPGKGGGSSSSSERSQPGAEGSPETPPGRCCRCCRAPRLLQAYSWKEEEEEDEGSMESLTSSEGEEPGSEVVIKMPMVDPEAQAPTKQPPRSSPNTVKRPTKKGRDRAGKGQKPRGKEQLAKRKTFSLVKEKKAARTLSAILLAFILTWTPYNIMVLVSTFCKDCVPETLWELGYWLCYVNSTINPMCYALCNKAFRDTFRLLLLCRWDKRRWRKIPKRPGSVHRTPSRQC

Cc1c(C(=O)NCCO)[n+](=O)c2ccccc2n1[O-]
not listed: [20]
inactive: all other assays above

CC(C)NCC(O)COc1ccc(COCCOC(C)C)cc1 (stereo not drawn)
not listed: [18] | [20]
inactive: all other assays above

CN1C(=O)CC(c2ccccc2)C1=O (stereo not drawn)
not listed: [18]
inactive: all other assays above

O=C(O)CP(=O)(O)O
not listed: [18]
inactive: all other assays above

Cn1cnc2ncnc(N)c21
inactive: all assays above

O=C1O[C@@H]2[C@@H](O)[C@H](O)O[C@@H]2[C@H]1O
not listed: [18]
inactive: all other assays above

Clc1cc(Cl)nc(Cl)n1
not listed: [18]
inactive: all other assays above

C#CC(C)(CC)OC(=O)c1ccccc1C(=O)O (stereo not drawn)
not listed: [18]
inactive: all other assays above

CCCC(C)C(=O)OCC (stereo not drawn)
not listed: [20]
inactive: all other assays above

OC1CCC(C2CCCCC2)CC1 (stereo not drawn)
not listed: [20]
inactive: all other assays above

O=S1OCCO1
inactive: all assays above

CCCCC(=O)O[C@]1(C(=O)CO)[C@H](C)C[C@H]2[C@@H]3CCC4=CC(=O)C=C[C@]4(C)[C@@]3(F)[C@@H](O)C[C@@]21C
inactive: all assays above

O=C(CCBr)N1CCN(C(=O)CCBr)CC1
not listed: [20]
inactive: all other assays above

COC(=O)/C=C\C(=O)O
not listed: [20]
inactive: all other assays above

CC(C)(C)C1(CCc2ccc(Cl)cc2)CO1 (stereo not drawn)
inactive: all assays above
